Hit rate of the full screen: of about 65,000 compounds, about 2,100 (3.2%) showed an effect of 50% or more. The median lay at about -52%. Only a selection was taken, and strong results are over-represented in it overall.
These compounds were tested on Plasmodium falciparum (assay: Screen against P. falciparum Asexual Blood Stage (ABS), at 5uM). Details: tested at 5 uM.
Assay type: functional, Dd2

Structure (SMILES)	INHIBITION [%]
CCCS(=O)(=O)CC(=O)N1CCCC1c1noc(C2CC2)n1 (stereo unspecified)	-40.7
COc1cccc(-c2nc(CNCCCn3cccn3)cs2)c1	76.3
CCCSCC(=O)N1C[C@@H]2CC[C@H]1CN(Cc1cccnc1)C2	-60
CCN(CC1CN(Cc2nc(C3CC3)no2)CCO1)c1cccnn1 (stereo unspecified)	73.3
CC1CN(CC2CCCC2)CCN1c1ccc2nncn2n1 (stereo unspecified)	70.4
CC(Nc1nc(-c2ccccc2)nc2c1CCNCC2)c1cccnc1 (stereo unspecified)	90.9
Cc1cc(CN2C[C@@H]3COC[C@]3(CNC(=O)c3ccco3)C2)no1	-65.1
Cc1cccc(CO[C@@H]2C[C@H]3CN(c4ncccn4)CCN3C2)n1	-75.8
Cc1ccccc1-n1cc(C2=CCN(CCn3cc[nH]c3=O)CC2)cn1	-111
C[C@@H]1CN2C[C@H](O)CC2CN1Cc1ccncc1 (stereo partly specified)	-64.4
Cc1nc(CN2CCC3(C2)CN(C(=O)c2conc2C)C3)cs1	-65.1
c1cc(CNCc2ccnc(N3CCCC3)c2)c2c(c1)OCCCO2	-20.5
COc1cccc(OC)c1CN1CC(=O)N(c2ccc(C)cc2)CC1C (stereo unspecified)	75.2
CC(C)N1CCO[C@H]2CN(C(=O)c3ccccn3)C[C@H]21	-46.1
O=c1c2ccccc2cnn1Cc1cncn1C1CC1	-100
COCCN1CCN(S(=O)(=O)C2CC2)Cc2ccc(C)nc21	-12
CN(C)C(=O)CN1CCCC12CCCN(c1ncc(F)cn1)C2 (stereo unspecified)	-30.5
COCCN(CCOC)C(=O)c1cn(C(C)(C)C)c2ncccc12	-81.6
Cc1cc(CN2CC[C@H]3[C@H]2CCN3C)oc1C	43
Cc1cc(CN2CCN(C(=O)Cc3ccccc3F)CC2)on1	-206
Cc1cccc(CNC(CN2CCN(C)CC2)c2ccccc2)c1 (stereo unspecified)	83.5
c1ccc(N2CC[C@@H]3CN(Cc4ccncc4)CCO[C@@H]3C2)cc1	-57.3
CC(C)CN1CCCC2(CCN(c3ccc(C#N)cn3)C2)C1 (stereo unspecified)	9.73
Cc1cc(CC(=O)N2CCN(CC(C)C)[C@@H]3CS(=O)(=O)C[C@@H]32)ccc1F	-48.2
COc1cccc(CC(C)NC(=O)NCCNC(C)=O)c1 (stereo unspecified)	-47.5
CCCN1CCN(C(=O)c2cnccc2C)[C@H]2CS(=O)(=O)C[C@H]21	-12.9

Structure (SMILES)	INHIBITION [%]
CCc1nnc(NC(=O)CCN2CC=C(c3cnn(C)c3)CC2)s1	-25.3
CC(Cn1ccnc1)NS(=O)(=O)c1ccc(C#N)c(Cl)c1 (stereo unspecified)	-24.8
Cc1ccccc1OCC(=O)N1CCN(C2CCOC2=O)CC1 (stereo unspecified)	-28.3
O=C(Nc1cccc(F)c1)N1CCC(CO)(Nc2ccccc2)CC1	-35.15
O=C(NC[C@H]1C[C@@H]2CCN1C[C@@H]2CN1CCCC1)c1ccco1	-62.4
CC(C)(C)c1cc(=O)[nH]c(C2(N)CCCCC2)n1	-114
Cc1ccc(Sc2ccc(CN3CCC4(CCCNC4=O)C3)o2)cc1 (stereo unspecified)	73.1
Fc1ccc(-c2nccnc2C2CCCNC2)cc1 (stereo unspecified)	76.6
Cc1cnn(CC(C)NCc2ccncc2)c1 (stereo unspecified)	0.596
Cc1cccc(CN2CCN(C(=O)N(C)C)[C@@H]3CS(=O)(=O)C[C@@H]32)n1	-85.1
CSc1ccccc1C(=O)C1CCCN(Cc2ccccn2)C1 (stereo unspecified)	-41.1
Cc1cc(C(=O)NCC(=O)N2CCOCC2)nn1C(C)(C)C	-113
Cc1cccc(CN2C[C@H](OCc3csc(C)n3)[C@H]3COC[C@H]32)n1	-75.9
CO[C@H]1CCN(C2CCC2)[C@@H]2CN(Cc3ccncc3)C[C@H]12	-41.2
COc1ccc2c(c1)c(C(=O)Nc1cc(C)n(C)n1)cn2C(C)C	9.46
CNC(=O)c1ccc2c(c1)C1(CCN(CCOC)CC1)C(=O)N2	-12.8
O=C(c1cc(-n2cccc2)ccc1Cl)N1CCC2(CC1)OCCO2	-6.62
CC(C)c1cc(N2CC[C@H](F)C2)n2nccc2n1	70.9
c1cncc(COC[C@H]2CC[C@H]3[C@H](CCN3Cc3cccs3)O2)c1	-174
c1ccc(CCN2C[C@@H]3OCCN(c4ncccn4)[C@@H]3C2)cc1	-64.6
CN(Cc1cc(F)cc2cccnc12)CC1CCN(CCO)CC1	84.7
Cc1cccc(C)c1Nc1noc2c1CN(C(=O)c1ccn(C)n1)CC2	86.6
Cc1ccc(Cl)cc1N1CCC(CNC(=O)CCn2ccnc2)C1 (stereo unspecified)	84.2
CCc1noc(CN(C)CCC(=O)Nc2ccc(C#N)c(Cl)c2)n1	11.3
COc1ccc(F)c(CN2CCCC(O)(CNC3CCCCC3)C2=O)c1 (stereo unspecified)	70.3
CCN1C[C@@H]2[C@@H](OC)CCN(C(=O)Cc3ccsc3)[C@@H]2C1	60

Structure (SMILES)	INHIBITION [%]
Cc1cc(CN2C[C@@H]3CN(C(=O)c4ccco4)CCO[C@@H]3C2)no1	-45
COc1cc(C)c(CN2CCC3(CC2)[C@H](O)C[C@@H]3OCCN)cc1C	77.2
Cc1[nH]c2c(C)cccc2c1CC(=O)N(C)CCN(C)C	46.3
O=C(NCc1ccccn1)[C@@H]1COC[C@H]2CNC[C@H]21	-8.97
Fc1cccnc1O[C@@H]1CC[C@H]2[C@H]1OCCN2Cc1nccs1	-91.9
CN(C)c1nc2c(c(N(C)Cc3n[nH]c4c3CCCC4)n1)CCNCC2	84.4
COCC(=O)N1C[C@H]2CNC[C@@]2(C(=O)NCc2c(C)noc2C)C1	-53.3
CSC1(CNC(=O)NC(C)Cc2cccc(F)c2)CCOCC1 (stereo unspecified)	-25.5
Cc1cc(NCCc2c[nH]cn2)nc(-c2cccnc2)n1	-108.15
c1cncc(N2CCCC3(CCN(CCN4CCCC4)CC3)C2)c1	92
Cc1c(C2SCC(=O)Nc3c2c(O)nn3C2CCCC2)cnn1C (stereo unspecified)	-70.4
Cc1nn(CCNC(C)Cn2ccnc2)c(C)c1Cl (stereo unspecified)	0.358
FC(F)(F)c1cc(-c2cccs2)nc(N2CCN3CCCC3C2)n1 (stereo unspecified)	-47.6
CC(C)(C)CN1CCCC2(CCN(C(=O)c3ccc(O)nc3)C2)C1 (stereo unspecified)	-154
Cc1nc(=O)c(CC(=O)N2C[C@H]3CC[C@@H](C2)N(CC2CCC2)C3)c[nH]1	-30
Cc1cccc(C)c1Nc1noc2c1CN(C(=O)c1c[nH]nc1C)CC2	93
Cc1ccc(CNCCC(O)(c2nccn2C)C(F)(F)F)o1 (stereo unspecified)	73.2
O=C(N[C@H]1COC[C@@H]1N1CCCC1)c1csc(-c2cccs2)n1	50.8
c1cncc(N2CCCC3(CN(Cc4cccs4)CCO3)C2)c1 (stereo unspecified)	-22.7
COc1cc(CNC(C)Cn2cccn2)cc(OC)c1OC (stereo unspecified)	-12.2
Cn1ncc2c(NC3CN4CCC3CC4)nc(-c3ccncc3)nc21 (stereo unspecified)	0.572
COc1ncccc1CN1C[C@@H]2COC[C@]2(CNS(C)(=O)=O)C1	-44.2
CCC(O)CN1CCN(C(=O)Cc2c(C)nc(C)[nH]c2=O)CC1 (stereo unspecified)	-143
O=C(NCCc1ccccn1)[C@@]12CCO[C@@H]1CCN(CC1CC1)C2	30.8
CC(NCCc1nccn1Cc1ccccc1)c1cccs1 (stereo unspecified)	86.8
Cc1ccnc(NC(=O)c2[nH]nc(C(C)C)c2Br)c1	73.7

Structure (SMILES)	INHIBITION [%]
CC(=O)N(c1ccc(C)cc1)c1nc(CN2CCCC(C)C2)cs1 (stereo unspecified)	83.2
COc1cc(CNC(C)Cn2ccnc2)cc2c1OCCO2 (stereo unspecified)	-34
CC(C)CN1CCCC1c1cc[nH]n1 (stereo unspecified)	91
O=C(C[C@@H]1COC[C@H]2CN(Cc3ccncc3)C[C@@H]12)N1CCCC1	-88
c1cncc(OC[C@]23COC[C@H]2CN(Cc2cccs2)C3)c1	-51.7
Cc1nn(-c2ccc(C(=O)O)cc2)c2c1C(c1ccsc1)SCC(=O)N2 (stereo unspecified)	-82.6
COC(=O)c1ccc(C2SCC(=O)Nc3c2cnn3C(C)(C)C)cc1 (stereo unspecified)	-53.3
Cc1nc(NCCC23CCCN2CCC3)cc(C2CCNCC2)n1	-50.1
CCC(=O)NCC(c1ccc(SC)cc1)N1CCc2sccc2C1 (stereo unspecified)	77.1
Cc1cc(N(C)C)cc(C2CCN(S(=O)(=O)c3cccs3)C2)n1 (stereo unspecified)	84.1
O=S1(=O)NCC2(CCNCC2)COc2ccccc21	-55.2
Cc1nnc(N2CCCC3(CN(Cc4ccncc4)CCO3)C2)o1 (stereo unspecified)	-78.8
COc1ccc(C[C@H]2CNCC[C@@H]2OCC2CC2)cc1	82.2
COC(=O)NCCC(=O)NC(C)Cc1cccc(Br)c1 (stereo unspecified)	-15.7
CN1CCCC1CCn1ccnc1-c1nc2ccccc2[nH]1 (stereo unspecified)	72.2
c1cnc(N2CCC3(COCCN(CC4CCOCC4)C3)C2)nc1 (stereo unspecified)	-26.6
CN(C)C(=O)COC[C@H]1CC[C@@H]2[C@@H](CCN2Cc2ccccn2)O1	-79.4
NC(=O)c1cccc2nc([C@H]3CCN(Cc4ccccn4)C3)[nH]c12	95.1
CC(Nc1nc(-c2ccncc2)nc2c1CCNC2)c1ccccc1 (stereo unspecified)	71.5
Cc1cccc(CN2CC[C@@H]3[C@@H]2CCN3C(=O)Cc2ccsc2)n1	-115
CCOC(=O)N1CCC(NC(C)Cc2cc(C)n[nH]2)CC1 (stereo unspecified)	-139
O=C(NCCc1ccncc1)[C@H]1CC[C@@H]2[C@@H](CCN2CC2CC2)O1	-3.59
CCC(C(=O)N1CCCSCC1)N1CCCC1=O (stereo unspecified)	-76.1

Reference: ChEMBL document CHEMBL4513216, “Probing the Open Global Health Chemical Diversity Library for Multistage-Active Starting Points for Next-Generation Antimalarials” (ACS Infect Dis, 2020)
